SMN2 splice up – enhancers of SMN2 splice variant expression; 210,000 compounds, 2.8% hits; HEK293 SMN2-luciferase splicing reporter, luminescence, 30-36 h; AID 1458; Potency, µM (series often up to 46.1 µM), without a hit: at the top dose activity change, positive = activation, actives largely listed as activators; further: % of control where 0% means no effect; nearly all actives have a fitted effect of over 55% in size
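HEK293 cells carry an SMN2 minigene-luciferase reporter in which exon 7 inclusion puts luciferase in frame. Cells were seeded at 2000 cells/well, attached for 10-12 hours, then exposed to compounds for 30-36 hours at 37C before ONE-Glo luminescence.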
ELG1 genotox – induces genotoxicity in HEK293T cells with luciferase-tagged ELG1 | 330,000 compounds, 1.3% hits | HEK293T ELG1-luciferase reporter, luminescence, 16 h | Potency, µM (series often up to 46 µM), inactives show at the highest dose activity change, positive = activation, most hits filed as activators; further: % of control where 0% means no effect; nearly all actives have a fitted effect of over 60% in size
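Cells (2,000/well) expressing the ELG1-luciferase fusion are dosed by pin tool and kept 16 hr at 37 °C, 5% CO2. Signal comes from ONE-Glo luciferase reagent after 30 min at room temperature.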
Rab9 prom act – Rab9 promoter activation | Huh7 Rab9 promoter-luciferase reporter, luminescence, 24 h | Potency, µM (series often up to 9.22 µM), without a hit: at the highest dose activation, negative = inhibition, usual class: activators | 320,000 compounds, 2.8% hits | AID 485297; further: % of control where 0% means no effect; nearly all actives have a fitted effect of over 60% in size
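Luminescence from Amplite-detected luciferase (10 minutes, ambient) reports Rab9 promoter activation. Before that, stable Rab9-luciferase Huh7 cells (1500/well, reduced-serum OP-MEM I plus 10% FBS) were exposed to compound for 24 hours at 37C.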
NPC1 prom act – activates the NPC1 promoter; Huh7 NPC1 promoter luciferase reporter, 24 h; Potency, µM (top dose mostly 9.22 µM), inactives show at the top dose activation, hits mostly activators; 320,000 compounds, 2.4% hits; further: % of control where 0% means no effect; nearly all actives have a fitted effect of over 60% in size
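In 1536-well qHTS, Huh7 cells harboring an NPC1 promoter–luciferase construct received compound for 24 h; activation was quantified by luminescence following luciferase reagent addition.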
FLuc modulator – inhibits or activates purified firefly luciferase, miR-21 counter-screen; P08659; purified FLuc, Km substrates, luminescence inhibition; Potency, µM (top dose mostly 57.5 µM), inactives show at the top dose activity change, negative = inhibition, most hits filed as inhibitors; 360,000 compounds, 6.9% hits; AID 588342;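 further: plate controls were vehicle for no effect and reference inhibitor for full effect; nearly all actives have a fitted effect of over 55% in size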
Target sequence (P08659 whole entry, looked up): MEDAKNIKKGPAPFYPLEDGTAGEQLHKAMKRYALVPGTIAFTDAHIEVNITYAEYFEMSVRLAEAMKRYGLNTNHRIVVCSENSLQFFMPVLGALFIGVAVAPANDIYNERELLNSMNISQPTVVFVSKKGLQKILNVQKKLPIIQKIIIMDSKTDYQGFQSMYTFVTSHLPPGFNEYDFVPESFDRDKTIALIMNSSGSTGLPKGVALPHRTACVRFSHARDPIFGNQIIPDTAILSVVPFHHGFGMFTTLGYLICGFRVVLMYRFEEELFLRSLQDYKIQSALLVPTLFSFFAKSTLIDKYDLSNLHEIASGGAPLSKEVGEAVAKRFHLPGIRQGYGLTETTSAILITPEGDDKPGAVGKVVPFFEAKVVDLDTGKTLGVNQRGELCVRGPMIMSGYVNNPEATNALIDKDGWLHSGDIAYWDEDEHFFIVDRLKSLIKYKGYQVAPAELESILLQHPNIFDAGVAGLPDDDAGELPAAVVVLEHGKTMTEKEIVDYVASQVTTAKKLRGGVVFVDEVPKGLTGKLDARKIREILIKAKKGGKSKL
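Purified P. pyralis luciferase (10nM final) with 10uM D-luciferin and 10uM ATP (Km levels) in 50mM Tris acetate pH 7.5, 10mM Mg acetate, 0.01% Tween-20, 0.05% BSA; qHTS 6-point titration, ~60 µM downward; luminescence read.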
ELG1 repair inh – blocks ELG1-dependent DNA repair in HEK293T cells. 330,000 compounds, 2.3% hits. Potency, µM (titrated, usually from 46.1 µM), inactives show at the highest dose activity change, negative = inhibition, most hits filed as inhibitors. HEK293T ELG1-luciferase reporter, luminescence, 16 h; DNA damage induced by 5-fluorouridine; further: on the % scale 0 is the no-effect control and ±100 the full control effect; nearly all actives have a fitted effect of over 55% in size
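In this reporter screen, reduction of luminescence relative to DMSO vehicle indicated activity. Compounds and 5-fluorouridine were added together to 2,000 cells per well, incubated for 16 hr at 37 °C, then developed with ONE-Glo.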
The depositor's hits bear a star; ? = inconclusive; · = no result given. This is a sample that favours compounds with a hit; in the whole collection about 9.3% have one here. The call rests on the fitted dose curve; in most records, active means well fitted curve in the direction sought with a large enough effect; inconclusive means small, poorly fitted or top-dose-only effect, or another doubt; inactive means no such curve, though single readings can be large; an effect the other way counts as inactive or inconclusive. Potency means the concentration at half of the fitted maximal effect.

SMILES	SMN2 splice up	ELG1 genotox	Rab9 prom act	NPC1 prom act	FLuc modulator	ELG1 repair inh
COc1ccc(Cn2ccc3nc(C)c(C(=O)N4CCN(c5ccccc5)CC4)cc3c2=O)cc1	·	·	·	·	5%	·
C[C@H](CO)N1C[C@H](C)[C@@H](CN(C)S(=O)(=O)c2ccccc2)Oc2ccc(NC(=O)Nc3ccc(C(F)(F)F)cc3)cc2C1=O	·	-14%	·	·	·	21µM*
CCOc1cc(NC(=S)NCC2CCCO2)c(OCC)cc1NC(=O)c1ccccc1F (stereo unspecified)	-16%	-9%	0%	-5%	0%	23µM*
Cc1cc2oc(=O)c(CC(=O)O)c(C)c2c2occ(-c3ccc(F)cc3)c12	12%	·	·	·	6.7µM*	·
CCc1ccccc1NC(=O)CNC(=O)CNC(=O)C1CCCCC1	·	1%	0%	-1%	8%	2%
COc1cccc(-c2nc3ccc(C(=O)N4CCCC(O)C4)cc3o2)c1 (stereo unspecified)	·	?	3.5µM*	4µM*	15µM*	?
COc1ccc(-c2nc3c(c4nnc(SC(C)C(=O)Nc5ccc(C)cc5)n24)COC(C)(C)C3)cc1 (stereo unspecified)	-7%	-2%	2%	-1%	2%	21µM*
O=C(N/N=C/c1cc([N+](=O)[O-])ccc1O)c1cccc2ccccc12	·	9%	6%	-14%	-10%	?
Cc1cccc(NC(=O)CCC(=O)Nc2nnc(C3CCCCC3)s2)c1	·	0%	7%	-1%	2%	19%
Cc1ccc(Cn2ncc3c(N4CCN(C)CC4)ncnc32)cc1	-14%	-6%	1%	3%	-1%	?
CC(=O)c1cc2c(cc1NC(=O)c1ccc(C)cc1)OCCO2	·	14%	2%	0%	5.4µM*	7%
CCc1ccc(C(=O)CSc2n[nH]c(-c3ccncc3)n2)cc1	-9%	-3%	-1%	-1%	24µM*	0%
COc1ccc(NC(=O)c2ccc(S(=O)(=O)N(C)C)cc2)cc1OC	-3%	5%	-5%	6%	-17%	11%
Cc1cccc(-c2noc(CN(C(=O)C34CC5CC(CC(C5)C3)C4)C(C)C)n2)c1	-10%	-6%	-3%	-1%	3%	5%
Cc1ccc(N=Nc2c(C)[nH]n(C(N)=S)c2=O)cc1C	10µM*	?	3.5µM*	3.5µM*	3.8µM*	?
CCN(CC)S(=O)(=O)c1cccc(-c2cn3cc(C)ccc3n2)c1	-29%	?	16%	12%	4.8µM*	?
CN1C(=S)SC(/[N+]([O-])=C\c2ccccc2)C1(C)C (stereo unspecified)	8%	-1%	9%	2%	2%	8%
CNC(=O)NC(=O)C(C)OC(=O)c1c2c(nc3ccccc13)/C(=C/c1cccs1)CC2 (stereo unspecified)	?	-17%	-34%	-32%	6µM*	9.2µM*
O=C1OC(N2C(=O)CC[C@H]2C(=O)NCC2CCCO2)c2ccccc21 (stereo partly specified)	·	1%	-5%	0%	7%	-14%
CS(=O)(=O)c1ccc(Cl)c(NC(=O)COC(=O)Cc2c[nH]c3ccccc23)c1	·	-5%	2%	1%	-17%	4%
O=S1(=O)N=C(N2CCOCC2)c2ccccc21	-4%	-1%	1%	4%	7%	-8%
CCCCc1ccc(-c2ccc(Br)cc2O)nc1	?	1.3µM*	0.79µM*	1.4µM*	0.85µM*	?
C=Cc1ccc(N=Cc2c(O)ccc3ccccc23)cc1	·	-2%	-3%	-3%	19µM*	-1%
Cc1cc(C)c2c(=O)n(CC(=O)NCCCN3CCN(c4ccccc4F)CC3)sc2n1	3%	2%	0%	-1%	?	?
Cc1ccc(C(=O)Nc2ccc(S(=O)(=O)N3CCCC3)cc2)cc1	·	3%	13%	1%	?	10%
SMILES	SMN2 splice up	ELG1 genotox	Rab9 prom act	NPC1 prom act	FLuc modulator	ELG1 repair inh
CC(C)(C)NS(=O)(=O)c1ccc(N2C(=O)c3ccccc3C2=O)cc1	-2%	-1%	2%	-5%	5%	-11%
N=c1oc2ccccc2cc1C(=O)Nc1ccc(F)cc1	·	5.2µM*	0.5µM*	0.79µM*	0.85µM*	?
COC(=O)c1ccc(C(=O)OC)c(NC(=O)CSCC(=O)O)c1	·	-1%	2%	2%	-1%	24%
CC(C)OC(=O)NC(c1ccccc1)C(Cl)(Cl)Cl (stereo unspecified)	-3%	-2%	1%	-3%	0%	4%
CCCCC(=O)Nc1nc(-c2ccc(S(=O)(=O)N3CCOCC3)cc2)cs1	·	-26%	-5%	-5%	2%	?
COc1ccc(F)cc1S(=O)(=O)NCCN1CCOCC1	·	-4%	7%	-5%	4%	10%
Oc1c(N=Nc2ccccc2)sc2ccccc12	·	2.3µM*	3.2µM*	?	0.38µM*	?
O=C(N/N=C/c1cn(-c2ccccc2)nc1-c1cc2ccccc2o1)c1ccncc1	7.1µM*	?	2.2µM*	2.8µM*	1.9µM*	?
CCN(C[C@H]1N[C@@](C)(C(=O)OC)[C@H]2C(=O)N(C)C(=O)[C@@H]12)C(=O)Nc1ccc(Cl)cc1	·	-3%	·	·	·	0%
O=c1c2ccccc2nnn1CSc1ccccc1F	10µM*	?	0.89µM*	1.3µM*	2.7µM*	?
CCc1ccc(OCC(=O)N/N=C/c2ccc(OS(=O)(=O)c3ccc(C)cc3)c(OC)c2)cc1	4%	-1%	-4%	-1%	5.4µM*	-26%
COc1ccc(/C=C/C(=O)OCCNC(=O)c2ccncc2)cc1OC	17%	4%	-1%	3%	-3%	2%
NCc1ccc(-c2nc3ccccc3o2)cc1	?	?	22%	?	?	?
Cc1ccc(C)c(CNC(=O)Nc2ccccc2)c1	·	?	?	?	13µM*	?
O=C1CCC/C(=N/NC(=O)C2CCN(S(=O)(=O)c3cccs3)CC2)C1	2%	1%	-5%	0%	2%	-1%
Cc1nn(-c2ncc(C(F)(F)F)cc2Cl)c(=O)n1-c1ccccc1F	12%	-4%	-12%	-9%	5%	3%
Cc1ccc(OCCn2c3ccccc3n3nc(C)c(=O)nc23)cc1	-27%	-3%	-4%	-4%	7%	-13%
CC1(C)Cc2c(sc3c2c(=O)n(Cc2ccccc2)c2nncn32)CO1	-11%	0%	-2%	-4%	1%	3%
